Measurements published in PubChem BioAssay (NCI).
This is part of a sample that, as a whole, favours compounds with a hit. Of some 83,000 tested, about 20% had one in any assay.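 A percent growth of 40 corresponds to 60% growth inhibition; 0 means no net growth; -100 means all cells died. Active threshold: below 10.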 A number with no mark means an inactive call. Activity calls are given as the source filed them.

Legend:
Assay in all cases: NCI-60 one-dose screen, 48 h (100 = growth as untreated, 0 = no growth, -100 = all killed)
Settings in all cases: 10 µM unless noted
HCT-15 colon = test system: HCT-15 colon
HT29 colon = test system: HT29 colon
SNB-75 CNS = test system: SNB-75 CNS
U251 CNS = test system: U251 CNS
PC-3 prostate = test system: PC-3 prostate
SK-MEL-5 melanoma = test system: SK-MEL-5 melanoma
UACC-62 melanoma = test system: UACC-62 melanoma
LOX IMVI melanoma = test system: LOX IMVI melanoma
SK-MEL-28 melanoma = test system: SK-MEL-28 melanoma
SNB-19 CNS = test system: SNB-19 CNS

Structure (SMILES) | growth (HCT-15 colon) | growth (HT29 colon) | growth (SNB-75 CNS) | growth (U251 CNS) | growth (PC-3 prostate) | growth (SK-MEL-5 melanoma) | growth (UACC-62 melanoma) | growth (LOX IMVI melanoma) | growth (SK-MEL-28 melanoma) | growth (SNB-19 CNS)
CNc1nc2ccccc2n2c(-c3ccc(O)c(O)c3)cnc12 | 5.19% (active) | 2.27% (active) | -15.5% (active) | 6.12% (active) | 31.7% | -23.6% (active) | 4.77% (active) | 5.44% (active) | 23.3% | –
O=C(N/N=C/c1c[nH]c2ccccc12)Nc1ccccc1Cl | 7.73% (active) | -24.2% (active) | 5.18% (active) | 13.7% | – | -38.6% (active) | 11.4% | -45.1% (active) | 39.7% | 32.8%
FC(F)(F)c1cc2c(Cl)ncnc2n1CCN1CCCCC1 | -30.7% (active) | 56.2% | 13.6% | 81.8% | 55.8% | 83.2% | 50.8% | -88.8% (active) | 52.5% | –
O=C(Cn1c(-c2ccccc2)nc2ccccc21)N=Nc1c(O)[nH]c2ccc(Br)cc12 | 1.07% (active) | -33.1% (active) | -62.4% (active) | -12.6% (active) | – | -50.2% (active) | -39.7% (active) | -24.7% (active) | -65.4% (active) | -35.5% (active)
O=C(NNC(=S)NC(=O)c1ccccc1)c1ccc(OCc2nc3ccc(Cl)cc3[nH]2)cc1 | -75.1% (active) | -6.38% (active) | – | -71.4% (active) | 2.48% (active) | -73.4% (active) | -88.4% (active) | -92.2% (active) | -82.7% (active) | -12.9% (active)
N#CC1=C(c2ccco2)Nc2c(c(-c3ccccc3)nn2-c2ccccc2)C12C(=O)Nc1ccc(Cl)cc12 (stereo unspecified) | 30.4% | 41.9% | -56.4% (active) | -21.7% (active) | -41% (active) | 50.4% | 37.4% | 2.55% (active) | 45.6% | –
COc1ccc(/C=C/c2nc3ccccc3c(=O)n2CC(=O)Nc2ccccc2)cc1 | 79.9% | 83.3% | -35% (active) | 16.3% | – | 71.6% | 78.6% | 26.9% | 79.1% | 29.1%
COc1cc(C=O)ccc1OC(=O)c1cc(-c2ccc(C)cc2)n(-c2ccc(S(C)(=O)=O)cc2)n1 | 96.7% | 113% | 104% | 100% | 100% | 100% | 91.4% | 98.8% | 113% | –
CCCCCCCCCc1ccc(C(=O)Nc2cc(C)ccc2C(=O)OC)cc1 | 103% | 98.9% | 117% | 112% | 105% | 102% | 83.7% | 102% | 107% | –
O=C(CSc1nc2sc3c(c2c(=O)n1-c1ccc(Cl)cc1)CCCC3)NNC(=O)c1ccc(Br)cc1 | 73.9% | 100% | 82.7% | 26.6% | 71.8% | 74.2% | 36.6% | 52.1% | 78.8% | –
COc1ccc(NC(=O)Cn2c(/C=C/c3ccc([N+](=O)[O-])cc3)nc3ccccc3c2=O)cc1 | 73.7% | 85.5% | -32.7% (active) | 32.2% | 89.7% | 52.6% | 73.2% | 61.5% | 80.8% | –
O=CNc1cccc(-n2cnc3cc(-c4ccc(O)cc4)ccc32)c1 | 15.5% | 22.7% | 21.4% | 25.4% | – | 35.6% | 38.2% | 21.2% | 56.2% | 43.3%
O=C1Nc2ccc(F)cc2/C1=C/C(=O)c1cc2ccccc2oc1=O | 62.7% | 115% | 91.1% | 104% | 93.7% | 102% | 82.2% | 80.4% | 117% | –
O=C1Nc2ccccc2/C1=C/C(=O)c1cc2ccccc2oc1=O | 30.3% | 110% | 126% | 107% | 95.1% | 99.9% | 88.9% | 91% | 36.7% | –
